Compound activity deposited in PubChem by National Center for Advancing Translational Sciences (NCATS).
An excerpt weighted towards active compounds, which were near 11% of everything screened.
HTT aggregate: inhibitors of mutant huntingtin aggregate formation in PC12 cells. PC12 HttQ103-GFP aggregates, Acumen cytometry, 40 h. Potency, µM (series often up to 46.1 µM), for inactives: top-dose activity change, negative = inhibition, usual class: inhibitors. 220,000 tested, 1.1% active. AID 1688; active = well fitted curve in the direction sought with a large enough effect; inconclusive = small, poorly fitted or top-dose-only effect, or another doubt; inactive = no such curve, though single readings can be large; an effect the other way counts as inactive or inconclusive; note: potency is the fitted concentration of half-maximal effect; % is set by controls: 0 for no effect and ±100 for the full control effect; nearly all actives have a fitted effect of over 60% in size
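Read-out: GFP aggregate count by laser scanning cytometer (488 nm excitation, 500-530 nm emission, 1–25 µm objects >6 SD above background). Cells: PC12, inducible HTTex1-Q103-GFP, 100 nM tebufenozide; compounds titrated.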
HPGD block: inhibitors of human 15-hydroxyprostaglandin dehydrogenase (HPGD) | AID 894 | 150,000 tested, 4.3% active | purified HPGD, NADH fluorescence kinetic, PGE2 substrate | Potency, µM, without a hit: at the top dose activity change, negative = inhibition, actives largely listed as inhibitors | P15428; note: potency is the fitted concentration of half-maximal effect; % is set by controls: 0 for no effect and ±100 for the full control effect
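20 nM HPGD preincubated 15 min at room temperature with compound in 50 mM Tris-HCl pH 8, 0.01% Tween 20. Started with 1 mM NAD+ and 30 uM prostaglandin E2; NADH fluorescence (360/450 nm) read 5 times over 30-s intervals, last minus first.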
RGS12 GoLoco inh: blocks human Gai1 binding to RGS12 GoLoco peptide, red readout; P63096; Gai1:RGS12 GoLoco peptide FP, rhodamine, 10 min; Potency, µM (series often up to 61.6 µM), inactives show at the top dose activity, negative = inhibition, hits mostly inhibitors; 230,000 tested, 0.44% active; active = well fitted inhibition curve with a large enough effect, not every such curve was filed as active; inactive = no such curve, though single readings can be large or run the other way; note: potency is the fitted concentration of half-maximal effect; % is set by controls: 0 for no effect and ±100 for the full control effect; nearly all actives have a fitted effect of over 30% in size
ALDH1A1 inh: inhibitors of human aldehyde dehydrogenase 1A1 | Potency, µM (highest dose often 75.3 µM), without a hit: at the top dose activity, negative = inhibition, actives largely listed as inhibitors | Purified ALDH1A1, NADH fluorescence, propionaldehyde substrate | P00352 | 220,000 tested, 7.3% active;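 note: potency is the fitted concentration of half-maximal effect; plate controls were no enzyme wells and a reference inhibitor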
Target sequence (P00352 whole entry, looked up): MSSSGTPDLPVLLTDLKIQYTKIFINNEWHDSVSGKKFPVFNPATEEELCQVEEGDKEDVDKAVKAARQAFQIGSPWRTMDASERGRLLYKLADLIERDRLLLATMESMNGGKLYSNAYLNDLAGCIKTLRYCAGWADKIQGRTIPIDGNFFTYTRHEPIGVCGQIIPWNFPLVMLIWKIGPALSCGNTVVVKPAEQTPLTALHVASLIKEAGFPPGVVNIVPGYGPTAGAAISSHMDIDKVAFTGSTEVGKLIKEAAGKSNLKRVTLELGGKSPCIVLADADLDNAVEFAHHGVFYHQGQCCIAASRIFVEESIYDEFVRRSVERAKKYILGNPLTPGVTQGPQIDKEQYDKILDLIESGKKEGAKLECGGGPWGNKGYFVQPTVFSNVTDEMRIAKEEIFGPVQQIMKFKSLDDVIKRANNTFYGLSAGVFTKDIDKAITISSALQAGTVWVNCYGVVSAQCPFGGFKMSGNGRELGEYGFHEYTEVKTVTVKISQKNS
HTT cytoprotect: protects HTT-Q103 PC12 cells, measured by ATP; AID 1471; PC12 HTT-Q103 induced, cytoprotection, ATP luminescence, 40 h; 230,000 tested, 0.14% active; Potency, µM (titrated, usually from 56.4 µM), without a hit: cytoprotection (ATP increase), actives largely listed as activators; active = well fitted curve in the direction sought with a large enough effect; inconclusive = small, poorly fitted or top-dose-only effect, or another doubt; inactive = no such curve, though single readings can be large; an effect the other way counts as inactive or inconclusive; note: potency is the fitted concentration of half-maximal effect; % of control where 0% means no effect; nearly all actives have a fitted effect of over 45% in size
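Quantitative HTS on tebufenozide-induced (100 nM) PC12 cells expressing HTTQ103 exon 1–GFP; compounds tested as a concentration series; survival measured via cellular ATP.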
PNC inhibitor: perinucleolar compartment assembly inhibition; PC3M PTB-GFP, PNC prevalence imaging, 16 h; active compounds read low; 140,000 tested, 3.1% active; activity change (PNC), negative = inhibition, % at 10 µM;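 active = readout at or below -70, meaning at least 70% loss of cells showing the perinucleolar compartment, a nuclear body marking cancer cells; inconclusive = readout between -30 and a set limit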;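 note: plate controls were DMSO wells for no effect and camptothecin positive control wells for full effect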
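Compounds are pinned in duplicate onto adhered PC3M cells stably expressing GFP-tagged PTB and incubated 16 h at 37 C. Cells are then fixed, nuclei stained with Hoechst, and PNC-positive cells counted.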
* = called active by the depositor; ? = inconclusive; . = no result shown; [ ] = remark or other dose. Unless noted, calls come from the whole dose curve; as a rule, active = well fitted inhibition curve with a large enough effect (not every such curve was filed as active); inconclusive = small, poorly fitted or top-dose-only effect, or another doubt; inactive = no such curve, though single readings can be large or run the other way.

SMILES	HTT aggregate	HPGD block	RGS12 GoLoco inh	ALDH1A1 inh	HTT cytoprotect	PNC inhibitor
Cn1c(SCn2nnc3ccccc3c2=O)nc2ccccc2c1=O	4%	.	-2%	?	23%[10 µM]	.
O=C1C=CC2=C3c4cc(O)c(O)cc4C[C@@]3(O)COC2=C1O	.	.	.	.	-13%	.
CCCCCCC/C=C/C1=CC2(C)CC1(C)C(CCCCCCC)CC2=O (centres undefined)	.	.	.	-5%[13.5 µM]	-7%[10 µM]	.
CCOC(=O)c1c(NC(=O)c2ccncc2)sc(C)c1C	5%	.	6%	13µM*	8%[10 µM]	.
Cc1cc(Cl)ccc1N=c1ssnc1Cl	-17%[9.22 µM]	4.5µM*	4%	1.3µM*	-9%	28
COC(=O)c1c(SCc2ccc(C#N)cc2)nc(=O)[nH]c1C	20%	.	11%	5%	-19%	.
Cc1nc([N+](=O)[O-])c(Sc2nc3ccccc3[nH]2)n1Cc1ccccc1	?	-4%	5%	-8%	?	-20
O=C(NNC(=O)c1ccc(F)cc1F)c1ccc2c(c1)OCO2	22%	.	4%	0%	-4%[10 µM]	.
COc1cccc(-c2cc(C(=O)N3C(C)CCCC3C)no2)c1 (centres undefined)	?	8.9µM*	5%	?	5%[10 µM]	-91*
CCOCCCNC(=S)N1C2CCC1CC(NC(=O)NC1CCCCC1)C2 (centres undefined)	-28%	-7%	2%	9%	4%[10 µM]	?
CCOC(=O)c1c(NC(=O)CCC(=O)O)sc2c1CCCCC2	18%	8.9µM*	1%	8.9µM*	.	?
Fc1cccc(Cl)c1CSc1nnnn1-c1ccc2c(c1)OCO2	-32%	-16%	4%	14µM*	-10%	48
COc1ccc(S(=O)(=O)N(Cc2cc3cc(C)ccc3[nH]c2=O)CC2CCCO2)cc1 (centres undefined)	27%	50%	9%	8.9µM*	-22%	40
Cc1c(C(=O)N2CCN(C)CC2)oc2c1C(=O)CC(C)(C)C2	-5%	-11%	-1%	22µM*	-13%[0.074 µM]	-23
O=C(COC(=O)/C=C/c1ccc(Br)o1)Nc1ccccc1F	13%	.	40%	14µM*	-31%	.
CCCCS(=O)(=O)N1CCc2nc(COc3ccccc3)c3c(c2C1)CO[C@@H](C)C3	.	-5%	-1%[14.2 µM]	2%[13.5 µM]	?	.
Cc1nc(NC(=S)Nc2ccccc2)sc1C	6%	.	6%	22µM*	-48%	.
CCOC(=O)c1ccc(Oc2cc(C)nc(SC)n2)cc1	23%	-12%	1%	-15%	4%[10 µM]	-100*
Cc1ccc(-c2nc(-c3ccccc3)no2)c(Cl)c1	-2%	40µM*	-2%	8%	-126%	19
CCc1ccc(N/C(SC)=C(/C#N)C(N)=O)cc1	.	-14%	-36%	6%	13%	-19
O=C(CN1CCOCC1)N/N=C/c1cc2ccccc2nc1Cl	-2%	?	3%	?	-2%[10 µM]	?
